Values joined by “and” are separate entries in the source; they are usually repeats but may differ in a detail not shown here. Equal entries are not always repeated. Active and inactive are the calls of the source. Unless noted, calls follow the shape of the full dose curve.

The target in assay [1] is Ubiquitin carboxyl-terminal hydrolase 1 (Homo sapiens) (UniProt O94782). As to the kind of experiment: Inhibitors of USP1/UAF1: Pilot qHTS (AID 504865; active = well fitted inhibition curve with a large enough effect; inconclusive = small, poorly fitted or top-dose-only effect;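 also: rhodamine fluorescence freed from ubiquitin-rhodamine substrate followed over time; top concentration of the series differs between compounds; % is scaled to controls: 0 for no effect and ±100 for the full control effect; nearly all actives have a fitted effect of over 35% in size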). A digest of the protocol:
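Enzyme-free wells gave the negative control, while test wells held 1nM USP1/UAF1 preincubated with compound for 15 min at room temperature. Ub-Rho at 150nM final started the reaction, and fluorescence at 480/540 nm was recorded kinetically.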

Assay [2] concerns the target Estrogen receptor (Homo sapiens) (UniProt P03372). The assay can be described thus: qHTS assay for small molecule antagonists of estrogen receptor alpha signaling (AID 588513; active = well fitted curve in the direction sought with a large enough effect in the signal ratio, with a control signal flat, not every such curve was filed as active; inconclusive = small, poorly fitted or top-dose-only effect, or effect the other way, or a change in a side signal; inactive = no such curve, though single readings can be large or run the other way; the % refers to the signal ratio; also: potency is read from the fitted curve at half-maximal effect). A digest of the protocol:
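Antagonist-mode qHTS in ER-alpha-UAS-bla HEK 293 cells: compound titration, 0.5nM estradiol for 18 h, CCF4 fluorescence, Hill-derived IC50.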
(Quantitative high-throughput screening tests each substance at several concentrations.)

The target is the same in assay [3]. The assay can be described thus: qHTS assay for small molecule agonists of estrogen receptor alpha signaling (AID 588514).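 Also: 0% = vehicle only and 100% = reference agonist; nearly all actives have a fitted effect of over 70% in size.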 A digest of the protocol: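 ER-alpha-UAS-bla GripTite HEK 293 cells in medium with 2% charcoal/dextran-treated FBS were treated with compound titrations at 37 C for 18 hrs; beta-lactamase reporter read by CCF4 fluorescence after 2 hrs at RT.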

Assay [4] concerns the target Bile acid receptor (Homo sapiens) (UniProt Q96RI1). As to the kind of experiment: qHTS assay for small molecule antagonists of farnesoid X receptor signaling (AID 588526). Also: % is scaled to controls: 0 for no effect and ±100 for the full control effect. The essentials: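 Concentration-response titrations were fitted to the Hill equation for half-maximal inhibition and maximal response, with data normalised to 50 uM chenodeoxycholic acid and DMSO control wells. Cells: FXR-UAS-bla HEK293T, dialyzed FBS.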

Assay [5] has the same target. The assay can be described thus: qHTS assay for small molecule agonists of farnesoid X receptor signaling (AID 588527).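 Also: series mostly up to about 77 µM; 0% = vehicle basal and 100% = reference agonist.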 The conditions noted are these: HEK293T FXR-UAS-bla, beta-lactamase ratio, 16 h; stronger effect = higher value. A digest of the protocol:
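FXR-UAS-bla HEK293T, 10% dialyzed FBS; cpds up to 92 uM titration, 16 h 37 C; CCF4 dye 2 h RT; fluorescence. Normalized to chenodeoxycholic acid 100 uM (100%) and DMSO (0%); Hill fit gives EC50, efficacy.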

For assay [6], the target named is Peroxisome proliferator-activated receptor delta (Homo sapiens) (UniProt Q03181). As to the kind of experiment: qHTS assay for small molecule agonists of peroxisome proliferator-activated receptor delta signaling (AID 588534).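 Also: 0% = DMSO basal wells and 100% = positive control agonist at 10 µM.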 The essentials:
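Cell-based beta-lactamase reporter assay run in agonist mode: cells seeded and incubated 5 hrs at 37 C, compounds added and incubated 18 hrs at 37 C. CCF4 dye fluorescence read after 2 hrs at RT; EC50 and efficacy from Hill fits.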

A short description of assay [7]: qHTS assay for small molecule antagonists of peroxisome proliferator-activated receptor delta signaling (AID 588535; active = well fitted inhibition curve with a large enough effect in the signal ratio, with a control signal flat, not every such curve was filed as active; inconclusive = small, poorly fitted or top-dose-only effect, or effect the other way, or a change in a side signal; inactive = no such curve, though single readings can be large or run the other way; the % refers to the signal ratio;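 as to max response: cells co-treated with a PPAR-delta agonist as stimulator during compound exposure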). The conditions noted are these: HEK293T PPARd-UAS-bla, beta-lactamase FRET ratio, 18 h; 460 nm channel. The essentials:
(§1)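 GeneBLAzer PPAR-delta-UAS-bla HEK293T cells in medium with 2% charcoal/dextran FBS were preincubated 5 hrs at 37 C, then given compounds, incubated 18 hrs at 37 C, and read by CCF4 beta-lactamase fluorescence; IC50 from Hill fits.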

The target of assay [8] is Peroxisome proliferator-activated receptor delta (Homo sapiens) (UniProt Q03181). Described as above. A digest of the protocol:
as §1

Assay [9] deals with Peroxisome proliferator-activated receptor gamma (Homo sapiens) (UniProt P37231). The assay can be described thus: qHTS assay for small molecule agonists of peroxisome proliferator-activated receptor gamma signaling (AID 588536; active = well fitted curve in the direction sought with a large enough effect in the signal ratio, with a control signal flat, not every such curve was filed as active; inconclusive = small, poorly fitted or top-dose-only effect, or effect the other way, or a change in a side signal; inactive = no such curve, though single readings can be large or run the other way; the % refers to the signal ratio;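 also: 0% = DMSO basal wells and 100% = rosiglitazone at 2 µM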). A digest of the protocol:
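PPAR-gamma-UAS-bla HEK293 cells in medium with 1% charcoal/dextran-treated FBS were exposed to compounds for 16 h at 37 C. Beta-lactamase activity was read with CCF4 substrate (405 nm excitation, 460/530 nm emission).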

In assay [10] the target is Glucocorticoid receptor (Homo sapiens) (UniProt P04150). As to the kind of experiment: qHTS assay for small molecule agonists of glucocorticoid receptor signaling (AID 588532; active = well fitted curve in the direction sought with a large enough effect in the signal ratio, with a control signal flat; inconclusive = small, poorly fitted or top-dose-only effect, or a change in a side signal; inactive = no such curve, though single readings can be large or run the other way; the % refers to the signal ratio;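 also: 100% = dexamethasone at 0.1 µM and 0% = DMSO only wells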). The conditions noted are these: HeLa MMTV-bla, beta-lactamase ratio, agonist, 18 h; stronger effect = higher value; percent of dexamethasone control, DMSO zero. The essentials: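 MMTV-bla HeLa, beta-lactamase reporter; medium with 1% charcoal/dextran-stripped FBS; cpds up to 92 uM, 18 h, 37 C; CCF4 readout 460/530 nm; Hill fit → EC50, efficacy vs 0.1 uM dexamethasone = 100%.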

Assay [11] deals with Androgen receptor (Homo sapiens) (UniProt P10275). As to the kind of experiment: qHTS assay for small molecule agonists of androgen receptor signaling (AID 588515; active = well fitted curve in the direction sought with a large enough effect in the signal ratio, with a control signal flat; inconclusive = small, poorly fitted or top-dose-only effect, or effect the other way, or a change in a side signal; inactive = no such curve, though single readings can be large or run the other way; the % refers to the signal ratio; also: % is scaled to controls: 0 for no effect and ±100 for the full control effect). The conditions noted are these: AR-UAS-bla HEK293, beta-lactamase ratio, agonist 16 h; stronger effect = higher value. A digest of the protocol: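 EC50 and efficacy came from Hill fits of titrations (up to 92 uM) normalized to 30 nM R1881 as 100% and DMSO as 0%. Compound exposure was 16 h at 37 C on AR-UAS-bla HEK293 cells, with a 405/460/530 nm CCF4 fluorescence read.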

For assay [12] the target is unchanged. The assay can be described thus: qHTS assay for small molecule antagonists of androgen receptor signaling (AID 588516; active = well fitted curve in the direction sought with a large enough effect in the signal ratio, with a control signal flat, not every such curve was filed as active; inconclusive = small, poorly fitted or top-dose-only effect, or effect the other way, or a change in a side signal; inactive = no such curve, though single readings can be large or run the other way; the % refers to the signal ratio; also: % is scaled to controls: 0 for no effect and ±100 for the full control effect). A digest of the protocol:
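Compounds tested in titration against 10 nM R1881 in AR-responsive bla reporter HEK 293 cells; CCF4 fluorescence (460/530 nm) after 16 h exposure gave IC50 and efficacy.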

Chain of Bile acid receptor (Homo sapiens) (Q96RI1 whole entry, looked up): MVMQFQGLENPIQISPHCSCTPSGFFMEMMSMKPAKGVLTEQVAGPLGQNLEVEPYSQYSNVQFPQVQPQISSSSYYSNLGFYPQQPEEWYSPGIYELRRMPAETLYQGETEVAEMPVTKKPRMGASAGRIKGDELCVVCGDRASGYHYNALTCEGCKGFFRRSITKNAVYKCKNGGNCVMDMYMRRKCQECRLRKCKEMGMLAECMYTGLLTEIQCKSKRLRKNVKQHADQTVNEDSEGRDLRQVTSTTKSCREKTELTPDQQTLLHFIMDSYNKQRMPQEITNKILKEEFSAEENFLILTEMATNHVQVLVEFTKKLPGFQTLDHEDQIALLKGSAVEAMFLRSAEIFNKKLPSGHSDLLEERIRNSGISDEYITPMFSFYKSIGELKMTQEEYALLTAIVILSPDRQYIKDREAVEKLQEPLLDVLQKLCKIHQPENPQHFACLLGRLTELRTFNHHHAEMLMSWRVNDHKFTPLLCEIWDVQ
Chain of Glucocorticoid receptor (Homo sapiens) (P04150 whole entry, looked up): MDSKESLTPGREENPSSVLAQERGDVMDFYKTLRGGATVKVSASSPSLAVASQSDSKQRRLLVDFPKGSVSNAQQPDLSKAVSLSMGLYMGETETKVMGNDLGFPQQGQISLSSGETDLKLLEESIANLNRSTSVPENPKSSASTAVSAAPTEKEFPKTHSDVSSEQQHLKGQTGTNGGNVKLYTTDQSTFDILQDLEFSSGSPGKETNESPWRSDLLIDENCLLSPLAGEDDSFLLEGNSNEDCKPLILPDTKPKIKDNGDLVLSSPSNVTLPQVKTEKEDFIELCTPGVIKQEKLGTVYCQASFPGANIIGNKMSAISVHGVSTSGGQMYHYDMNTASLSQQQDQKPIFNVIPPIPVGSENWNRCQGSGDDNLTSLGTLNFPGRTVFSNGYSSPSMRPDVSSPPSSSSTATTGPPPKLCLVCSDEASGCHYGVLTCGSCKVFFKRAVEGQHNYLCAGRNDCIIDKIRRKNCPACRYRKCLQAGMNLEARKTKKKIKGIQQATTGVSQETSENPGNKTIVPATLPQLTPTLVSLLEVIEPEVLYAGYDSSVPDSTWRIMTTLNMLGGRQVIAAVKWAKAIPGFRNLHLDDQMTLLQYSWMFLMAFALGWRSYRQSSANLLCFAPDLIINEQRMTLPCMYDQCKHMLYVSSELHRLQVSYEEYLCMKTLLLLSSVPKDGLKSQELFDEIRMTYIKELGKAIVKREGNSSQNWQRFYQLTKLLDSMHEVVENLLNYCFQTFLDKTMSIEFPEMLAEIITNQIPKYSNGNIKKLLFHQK
Chain of Estrogen receptor (Homo sapiens) (P03372 whole entry, looked up): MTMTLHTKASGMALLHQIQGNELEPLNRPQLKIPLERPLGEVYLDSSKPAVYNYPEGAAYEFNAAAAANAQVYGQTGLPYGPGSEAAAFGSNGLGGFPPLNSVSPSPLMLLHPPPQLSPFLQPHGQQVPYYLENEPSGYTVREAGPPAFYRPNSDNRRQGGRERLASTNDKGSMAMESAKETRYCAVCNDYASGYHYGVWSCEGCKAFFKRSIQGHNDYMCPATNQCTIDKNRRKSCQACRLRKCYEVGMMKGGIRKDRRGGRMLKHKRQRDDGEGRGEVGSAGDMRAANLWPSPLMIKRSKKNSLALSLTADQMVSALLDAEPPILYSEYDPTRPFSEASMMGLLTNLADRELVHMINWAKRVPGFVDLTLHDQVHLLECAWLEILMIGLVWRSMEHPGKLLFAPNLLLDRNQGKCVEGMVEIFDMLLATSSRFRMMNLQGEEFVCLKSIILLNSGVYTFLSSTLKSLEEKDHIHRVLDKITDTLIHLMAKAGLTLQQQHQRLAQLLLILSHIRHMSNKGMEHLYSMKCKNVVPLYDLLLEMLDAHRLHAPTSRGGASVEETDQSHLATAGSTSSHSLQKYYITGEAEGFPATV
Chain of Ubiquitin carboxyl-terminal hydrolase 1 (Homo sapiens) (O94782 whole entry, looked up): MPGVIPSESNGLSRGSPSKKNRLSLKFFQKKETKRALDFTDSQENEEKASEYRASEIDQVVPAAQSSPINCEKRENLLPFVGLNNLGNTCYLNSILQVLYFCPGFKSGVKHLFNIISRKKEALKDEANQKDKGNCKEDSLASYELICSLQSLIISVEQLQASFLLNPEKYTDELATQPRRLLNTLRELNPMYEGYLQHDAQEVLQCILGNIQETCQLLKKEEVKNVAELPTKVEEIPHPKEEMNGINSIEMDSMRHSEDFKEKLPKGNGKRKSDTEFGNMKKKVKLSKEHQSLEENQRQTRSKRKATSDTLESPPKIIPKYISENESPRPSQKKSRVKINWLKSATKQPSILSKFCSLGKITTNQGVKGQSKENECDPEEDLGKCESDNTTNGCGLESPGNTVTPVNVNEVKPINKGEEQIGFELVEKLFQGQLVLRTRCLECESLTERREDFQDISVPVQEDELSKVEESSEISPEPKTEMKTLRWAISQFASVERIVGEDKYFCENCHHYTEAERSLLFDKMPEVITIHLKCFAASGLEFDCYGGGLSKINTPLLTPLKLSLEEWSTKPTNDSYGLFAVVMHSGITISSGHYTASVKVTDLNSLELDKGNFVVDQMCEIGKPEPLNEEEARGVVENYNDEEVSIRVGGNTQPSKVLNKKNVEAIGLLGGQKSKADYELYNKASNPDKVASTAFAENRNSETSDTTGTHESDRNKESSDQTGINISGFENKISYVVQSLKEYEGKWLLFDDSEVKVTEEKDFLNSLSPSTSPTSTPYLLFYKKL
Chain of Peroxisome proliferator-activated receptor delta (Homo sapiens) (Q03181 whole entry, looked up): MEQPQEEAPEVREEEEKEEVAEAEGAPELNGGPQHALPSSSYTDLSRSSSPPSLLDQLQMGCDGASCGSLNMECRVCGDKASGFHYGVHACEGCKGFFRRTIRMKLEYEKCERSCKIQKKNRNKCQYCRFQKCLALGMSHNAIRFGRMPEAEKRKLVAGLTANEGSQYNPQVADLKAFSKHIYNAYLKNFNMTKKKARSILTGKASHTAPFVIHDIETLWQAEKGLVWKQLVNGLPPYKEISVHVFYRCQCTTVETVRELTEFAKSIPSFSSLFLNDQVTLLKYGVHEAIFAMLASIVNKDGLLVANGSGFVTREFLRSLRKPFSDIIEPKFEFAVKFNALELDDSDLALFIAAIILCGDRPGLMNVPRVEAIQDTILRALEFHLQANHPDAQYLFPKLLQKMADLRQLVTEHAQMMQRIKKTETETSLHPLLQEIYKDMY
Chain of Peroxisome proliferator-activated receptor gamma (Homo sapiens) (P37231 whole entry, looked up): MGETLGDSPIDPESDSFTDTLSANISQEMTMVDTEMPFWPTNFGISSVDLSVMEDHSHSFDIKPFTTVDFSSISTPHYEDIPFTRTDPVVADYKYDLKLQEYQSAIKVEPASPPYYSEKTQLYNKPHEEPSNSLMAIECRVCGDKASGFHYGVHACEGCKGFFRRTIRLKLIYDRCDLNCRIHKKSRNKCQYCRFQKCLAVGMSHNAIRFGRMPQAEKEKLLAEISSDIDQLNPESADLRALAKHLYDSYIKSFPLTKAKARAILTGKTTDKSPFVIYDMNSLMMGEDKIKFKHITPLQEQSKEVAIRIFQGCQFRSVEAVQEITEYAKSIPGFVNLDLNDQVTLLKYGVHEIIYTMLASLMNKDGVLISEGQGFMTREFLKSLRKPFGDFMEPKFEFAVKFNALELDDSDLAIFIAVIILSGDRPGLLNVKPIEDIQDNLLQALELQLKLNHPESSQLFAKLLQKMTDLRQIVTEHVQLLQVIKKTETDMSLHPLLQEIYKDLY
Chain of Androgen receptor (Homo sapiens) (P10275 whole entry, looked up): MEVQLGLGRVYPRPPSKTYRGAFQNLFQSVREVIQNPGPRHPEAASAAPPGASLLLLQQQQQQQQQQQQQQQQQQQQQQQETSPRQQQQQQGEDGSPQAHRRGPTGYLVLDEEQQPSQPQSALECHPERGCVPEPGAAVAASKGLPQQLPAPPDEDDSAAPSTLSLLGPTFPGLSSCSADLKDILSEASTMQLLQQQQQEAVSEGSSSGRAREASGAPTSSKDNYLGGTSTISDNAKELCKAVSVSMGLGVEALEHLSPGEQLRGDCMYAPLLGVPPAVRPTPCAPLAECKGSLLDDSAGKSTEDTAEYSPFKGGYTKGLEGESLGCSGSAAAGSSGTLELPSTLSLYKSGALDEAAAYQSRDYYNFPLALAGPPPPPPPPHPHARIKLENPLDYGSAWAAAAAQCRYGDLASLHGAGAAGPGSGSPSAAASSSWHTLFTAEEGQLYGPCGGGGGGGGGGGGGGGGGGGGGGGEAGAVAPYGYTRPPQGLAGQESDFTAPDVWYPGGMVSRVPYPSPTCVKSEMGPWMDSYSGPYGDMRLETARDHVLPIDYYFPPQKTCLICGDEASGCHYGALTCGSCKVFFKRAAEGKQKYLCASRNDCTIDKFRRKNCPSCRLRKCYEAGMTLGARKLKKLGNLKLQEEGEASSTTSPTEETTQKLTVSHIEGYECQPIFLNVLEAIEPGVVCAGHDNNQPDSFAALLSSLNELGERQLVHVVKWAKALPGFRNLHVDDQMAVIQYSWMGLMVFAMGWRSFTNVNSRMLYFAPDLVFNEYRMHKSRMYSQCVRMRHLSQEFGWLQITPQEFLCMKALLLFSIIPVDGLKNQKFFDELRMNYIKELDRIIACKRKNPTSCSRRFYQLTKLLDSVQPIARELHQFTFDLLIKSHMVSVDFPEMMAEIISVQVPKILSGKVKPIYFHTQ

In the case of `ClC=C(Cl)Cl`, the Potency entry in assay [1], in [2], in assay [3] and in assay [4] was “inactive” throughout. Also, the activation in assay [5] is -1.52% (inactive) and -2.36% (inactive). The compound was called inactive in assay [6], in [8] and in [9]. Moreover, the max response in [7] was -19.2% and 28.8%.
For `S=C=S`, the Potency entry in assay [1], in assay [2] and in [3] was “inactive” in each case. In addition, the activation in assay [10] was 1.7% (inactive). In addition, the call in [9] was inactive.
For `O=C(O)C(Cl)(Cl)Cl`, the Potency result in assay [1] was “inactive”. In addition, the compound was classed as inactive in assay [6], in [8] and in [9]. The max response in assay [7] is -10%.
Take `C[C@H]1CC[C@@H]2[C@@H](C)[C@H]3[C@H](C[C@H]4[C@@H]5CC=C6CC(O[C@@H]7O[C@H](CO)[C@H](O)[C@H](O[C@@H]8O[C@H](CO)[C@@H](O)[C@H](O)[C@H]8O)[C@H]7O[C@H]7O[C@@H](C)[C@H](O)[C@@H](O)[C@H]7O)CC[C@]6(C)[C@H]5CC[C@]34C)N2C1` (stereo partly drawn): the Potency in assay [2] is 22.4 µM [inconclusive] (active). The Potency result in assay [3] is “inactive”. The figures for the activation in [5] and in assay [10] were 11.7% (inactive) and -7.38% (inactive), respectively. In [6], the outcome was inactive.
On to `O=[N+]([O-])c1ccccc1`, for which the Potency entry in assay [1], in [2] and in assay [3] was “inactive” in each case. For the same compound, in assay [10], the activation was -2.43% (inactive) and 5.7% (inactive). Also, the compound was classed as inactive in assay [6], in [8] and in [9]. Moreover, in assay [7], the max response was determined as 3.64%.
For `O=[N+]([O-])c1ccc(F)c([N+](=O)[O-])c1`, the Potency result in [2] and in assay [3] was “inactive” throughout. Further, the activation in assay [5] was -1.56% (inactive). Also, the compound was called inactive in [9].
As to `O=CC=O`, the Potency entry in assay [1], in assay [2] and in assay [3] was “inactive” throughout. In addition, the activation is 7.81% (inactive) in assay [11] and -1.86% (inactive) in assay [10]. For the same compound, the compound was classed as inactive in [12], in assay [6] and in [9].
As for `CCCCCCCCOC(=O)c1ccccc1C(=O)OCCCCCCCC`, the Potency entry in [1], in [2] and in assay [4] was “inactive” in each case. Besides, the activation in assay [11] was 20.2% (inactive) and 9.55% (inactive); in assay [5] it was 1.69% (inactive). Moreover, the outcome in assay [12], in assay [6], in assay [8] and in [9] was inactive. Moreover, the max response in [7] is 13.7% and -2.08%.
Turning to `CCCSP(=O)(OCC)SCCC`, the activation in assay [11] is -4.11% (inactive); in [5], 2.76% (inactive). Besides, in [4], the Potency entry was “inactive”. In [9], the call was inactive.
As to `N#CN`, the Potency result in [1], in [2] and in [3] was “inactive” throughout. Also, the activation in assay [10] is -6.37% (inactive). In addition, the call in [6], in assay [8] and in [9] was inactive. Moreover, the max response in [7] was 20.7%.
`CC(C)CCON=O`: in [1], the Potency entry was “inactive”. Also, the activation in [10] is -2.48% (inactive). For the same compound, the compound was classed as inactive in assay [6], in assay [8] and in [9]. The max response in assay [7] was 8.58%.
`O=C1C[C@@H]2OCC=C3CN4CC[C@]56c7ccccc7N1[C@H]5[C@H]2[C@H]3C[C@H]46`: the outcome in assay [9] was inactive.
On to `O=[N+]([O-])C(Br)(CO)CO`, for which the Potency result in [1], in [3] and in assay [4] was “inactive” each time. For the same compound, the figures for the activation in assay [11] and in assay [5] were -2.08% (inactive) and 2.54% (inactive), respectively. Further, the call in assay [12], in [6], in [8] and in [9] was inactive. For the same compound, the max response in [7] is -53.3%.

For the origin of these results see PubChem BioAssay (NCATS).
